# The supplement of paper PMC12632987
# B1: uchl1_122_7433 (protein)
# chain: MITIEVEVTSSLSPEALAILKEYAARLLDNAEFKEEKLSPGTLLLTVTGELKDVTDEEILAIENEALERASKMQTLTPNQRVSFGNALRRIARAVAKALA
# B2: GBRAPL2_85_7421 (protein)
# chain: TEKVTIVAHTLEEVVDMSVDVLEALEPKGTVEIEGIVAVPSSELEKALKELPKAAEELKKRLEELAKKRPGLTINAEIRIFNLDTKEFHPKVEKFTVKNE
# B3: GBRAPL2_83_7415 (protein)
# chain: VERTVLITTEITVRHPDLTEEEALDLAGDVAARLREHGVKTVVGVEERDGVVHIVLESLTPDDPALRAAIDEEVDALVAELRARGAEVEVRREEEVVDVP
# B4: GBRAPL2_63_7407 (protein)
# chain: MTVRKVLEALLEHAILDLDTAERLEEALENETDEEELFETLVEAILDIRPELTPEEAREVAEKLVELAKQSEELLKEAVRALTTLSKEEFLAYLDELVAK
# B5: GBRAPL2_83_7410 (protein)
# chain: MEVLLELELTVTYKGNEEDKEKILDMLLEAQDKLRELGATAVVAEKLENGVYTFSLYAIYRGPREGAEKVRKTLEEFAEKIKKEFPEAKVEVKVLEEREL
# B6: GBRAPL2_83_7418 (protein)
# chain: VKTIRVITYDIEIKSENITEEEALDMAGDVAEELRKKGVKTVVGVEEENGVVHVTLEAIHEDDEELRKLIDEEVEKLVKELEAKGAEVKVKVEEELEEIE
# B7: GBRAPL2_83_7416 (protein)
# chain: MKKRVLITHEIEVKSEKVTKEEALDLAGDVAERLREKGIAAVVSVEEEDGVILVEIEALLEDSEEKIKIVEEEVEKLVKRLEELGAEVKLKTEREEEIVP
# B8: uchl1_122_7427 (protein)
# chain: TATVEVVGRRETIETIAEIIREVAAEHGLEVEVRIEELSPTTARLVVTVRVPPISDEELAAFERALEERMARAVEEKGLSRAEVGIATTKVIRAVRRANA
# B9: GBRAPL2_85_7420 (protein)
# chain: MEKITIVARTLEEAVEMAVDVVEALDPKGEIEVELIVLVPSSELEKAIAELPKAAEELKKKFQELAKKHPGLKINAEIEIFDSDTREFHPDVKKFTVEDK
# B10: uchl1_122_7438 (protein)
# chain: MLTIEVDVTSSLSPEGLEILKEYVSKLLDNPKFEEELVSPGTLRLIFTGELKDLTEEEIREIENEALEKAGANQSLTPNQRVSFGNAVRRIARQVAKARA
# B11: uchl1_122_7437 (protein)
# chain: MITIEVLVSSSISEKVLEIIKKFASKLLKNPKFKIEQVSPGTLKITITGELKDVSEEEIREIYNEALEELGKLQDITPNEKVSANTALRKIARDVARARR
# B12: GBRAPL2_64_7409 (protein)
# chain: PKVHLAIAYEVEEREEDGKKVLVLDATVYVIKDGEITELEAKVVAEQLSETTWLVKLELKKPDGSVIKREEVVEAPWEDVETEMLELVDEAAREAVEEEE
# B13: GBRAPL2_64_7408 (protein)
# chain: AKVHLAIAYEFKESTENGKKVLKLEATVYVIEDGEITELEAEVTATQLSETTWEVKLVLRQPDGSVLERTEVVTVPYEDVETEMLDLILEAAREAVAARR
# B14: uchl1_122_7431 (protein)
# chain: MKTVTVVVRKKDAPILIEIVREVAAEAGMKVEIEEEELSPNVVKLTITIDTTGLTEEQVEAAVEALERRVAEAMKETGSKSTDLRIAVGKIARAIRKAHA
# B15: GBRAPL2_83_7417 (protein)
# chain: VKKLKVITHDIEIKSENITEEEALDMAGDVAAELRKHGIKTVVGVERENGVVKVELESIMEDNEEKEKLVHEEVEKLVEELKKKGAEVKVETEEEIVEVE
# B16: GBRAPL2_93_7423 (protein)
# chain: MKVKVTVIELENGEVVRREERELSVEEAKELIRELLAEAIAAGNRVIIEIYDKETGWTFGYYAEDEEQAEKAYERTSEVLEDLAAEGKEVEVTITIERLE
# B17: uchl1_122_7432 (protein)
# chain: AETVTVIVPKEAAPIIVEVLKEVMAEHGATVEVELEELSENTVKITITIDTSGLTEEQVDAAVADLEERMAERFKEAGINSADAKNAVGRIARAIRRAGA
# B18: GBRAPL2_83_7413 (protein)
# chain: MTVRLALELTVTLEGDEEEKEALLDMMVETADELRKLGAAAVVAIEEEDGVLTIVLDVLVVGNKEQVEKVKKKLEEAAKEIKEKFPNAKVEVKVLEEEEL
# B19: uchl1_122_7430 (protein)
# chain: TVTVEAVGRRETMETLAAVITEVLTAAGLTVEVRIEELSPTTARLTVTISGAPLSDAEVDALIEELRRRAAEAVERLGLDRATVGLAVGRVERGVRRLAA
# B20: uchl1_122_7428 (protein)
# chain: METVEVVGRRRAIEAFAEIVREVAAEHGIAVEVEIEELSPTTARLTITFDVPPISDEELAAFEEDLARRVAEAVRELGLSPAEFGIAYTKVVRAVRRANA
# B21: uchl1_122_7435 (protein)
# chain: MITVEVLVTSSLSPAVLAIIKEYASRLLDNAEFELRRVDPGTLLLTVTGELKDVSDEEILAIRREAEERAAKDQTLTPNQRVSFGNALRRIARAVAKALA
# B22: uchl1_122_7429 (protein)
# chain: MVRVEVVGRRRTVEALAEVIREVAARHGIDVRVEIEELSPTTARLVVDIRVPPMSDAALEAALADLERRAAELVERLGLSRAEVGIATTRIVRGIRRAAA
# B23: GBRAPL2_63_7406 (protein)
# chain: SAVRRVLEALLRHAILDLDTAELLDEALETETDEEALYETLVEAILRIRPELTPEEAREVADKLIALAEQSEALLAEAVRDLTTLSKEEFLARLDALVAE
# B24: uchl1_122_7436 (protein)
# chain: MITIEVLVTSSLSPEGLAIIKDYAAKLLKDAEFKEEEVSPGTLLLTITGELKDVSDEEILEIRREAEERASKNQNLTPNERVSFGNALRRIARAVAKAKA
# B25: GBRAPL2_83_7414 (protein)
# chain: TTIELDLLLEVKLKGDEEEKEELLDLMVEAADRLRELGASAAVAIKEENGVLEVEVHVIAVGDEELVKKVEEKLKEAAEEIKKKFPKAEVKVEVLERKEL
# B26: GBRAPL2_93_7424 (protein)
# chain: NKVELIVKYLENGKLVKEEREVVSVEEAKAKIEELLKEAVENGEKVSIEIEDKDTGWVFGDYVENEEQAKKALERAKEILEDLAEEGKEVEVTIVIEKIT
# B27: uchl1_122_7426 (protein)
# chain: METVEVVGRRETIEALAELIREVAAEHGIEVEVRIEELSPTTARLVVTIRVPPISDEELDALIADLEARAAALVEEKGLPRAEVGIATTKIIRAIRRAAA
# B28: GBRAPL2_93_7422 (protein)
# chain: MKVKVTIIRLVNGEVVEEEEREVTVEEAKKLIEELLKEAVANGERVIIEIYDKDTGWTFGDYVENEEQAEKALKRAKEILDDLEKEGKEVEITITIEKKT
# B29: GBRAPL2_85_7419 (protein)
# chain: MEKVTIVARSLAEAVDMAVDVVEALEPEGEIEVDLIVLVPSSELEAALAALPAAAAELKARLQELARRHPGLVVRAEVEIFDSDTREFHPDVRRFTVRDE
# B30: GBRAPL2_93_7425 (protein)
# chain: NEVKVTIKHLVDGELVKEEERTVSVEEAKELIKKKLEEAIAAGNKVIIEIDDEDTGWSFGDYVTDEEQAKKALERAKEILEDLAAEGKKVEVEIVIEKIT
# B31: uchl1_122_7434 (protein)
# chain: MITIEVDVSSSLSPEVLEIIKEFASRLLDNAEFEEEELSPGTRRLTITGELKDVSDEEILEIENEALERASKLQTLTPNERVSFGNALRRIARAVAKARA
# B32: GBRAPL2_83_7411 (protein)
# chain: MKIELDVELTVVIKGDEEEVEKIEDMMVETARELRKLGAAAVVATKEEDGVYTFVLDVLYVGDEEGAKKVIELLKESAEKIKKEFPEAKVTVKVVEKKVL
# Legend:
# [1] = molecular target: UCHL1, P09936; assay: median log2 fold change of GCK-ALFA target abundance (FLAG IP / Myc IP barcode read proportion) (log2 ratio); each designed protein is fused to an ALFA-tag nanobody in HEK293 cells to bring the named protein to FLAG-tagged glucokinase (GCK); Myc marks an untargeted standard; higher = target protein stabilised (more abundant); settings: target protein: 3xFLAG-MCP-GCK-ALFA reporter; HEK293 landing pad (RPLP)
# Sequence of UCHL1, P09936 (P09936 whole entry, looked up, the tested form may be a part): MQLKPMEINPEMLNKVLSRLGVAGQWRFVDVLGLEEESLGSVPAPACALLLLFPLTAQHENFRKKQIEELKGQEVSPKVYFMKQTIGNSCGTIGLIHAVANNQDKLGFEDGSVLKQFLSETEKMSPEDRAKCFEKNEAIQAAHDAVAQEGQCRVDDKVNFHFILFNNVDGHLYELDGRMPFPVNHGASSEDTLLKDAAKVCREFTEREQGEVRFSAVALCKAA
# Procedure, shortened: (§1)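 The readout is target abundance, the per-binder median log2 ratio of FLAG to Myc barcode read proportions. It came from HEK293 landing-pad cells carrying a recombined ALFA-nanobody-fused binder library, induced with 2 μg mL^−1 doxycycline and transfected with a plasmid for a FLAG-tagged target and a Myc-tagged standard. After 48 h, lysates were immunoprecipitated with anti-FLAG and anti-Myc, and circular RNA barcodes were reverse transcribed, amplified and sequenced. Each barcode needed a proportion of at least 10^−7 in both replicates and each binder at least 3 barcodes per replicate, a pseudocount of 10^−6 was added, and the replicates were pooled.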
# [2] = molecular target: GABARAPL2, P60520; assay: as above; settings: target protein: 3xFLAG-MCP-GCK-ALFA reporter; HEK293 landing pad (RPLP)
# Sequence of GABARAPL2, P60520 (P60520 whole entry): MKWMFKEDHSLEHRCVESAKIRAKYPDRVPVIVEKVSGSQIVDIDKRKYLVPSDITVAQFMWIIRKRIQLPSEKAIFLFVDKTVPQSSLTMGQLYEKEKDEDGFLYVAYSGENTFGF
# Procedure, shortened: as §1
Binder,median log2 fold change [1],median log2 fold change [2]
B1,0.0352,–
B2,–,0.266
B3,–,-0.00519
B4,–,0.0216
B5,–,-0.0517
B6,–,0.388
B7,–,0.184
B8,0.284,–
B9,–,0.19
B10,0.324,–
B11,-0.0419,–
B12,–,-0.0236
B13,–,0.118
B14,-0.183,–
B15,–,0.0338
B16,–,-0.302

Binder,median log2 fold change [1],median log2 fold change [2]
B17,0.325,–
B18,–,-0.417
B19,0.13,–
B20,-0.0204,–
B21,-0.0374,–
B22,0.096,–
B23,–,-0.0969
B24,0.0349,–
B25,–,0.119
B26,–,0.137
B27,0.214,–
B28,–,0.15
B29,–,0.0842
B30,–,-0.332
B31,0.213,–
B32,–,-0.364
